For `CCCS(=O)(=O)Nc1ccc(F)c(-n2cc(-c3cncc(OC)c3)nn2)c1F` [BI00865461], the Kinases covered (ZAK) was “ZAK”.
`CNS(=O)(=O)c1ccc(N(C)C)c(Nc2ncnc3cc(OC)c(OC)cc23)c1` [GSK114] was tested, and the Kinases covered (ZAK) was “ZAK”.
With `NC(=O)c1cccnc1COc1cc(-c2ccc(N3CCOCC3)nc2)cc2ncccc12` [BI01125081] the Kinases covered (ZAP70) was “ZAP70”.
With `O=C1Nc2ccc(I)cc2C1=Cc1cc(Br)c(O)c(Br)c1` [GW305074X] the Kinases covered (cRAF) was “cRAF”.
For `CCn1c(-c2nonc2N)nc2cncc(CNC3CCNCC3)c21` [SB-747651A], the Kinases covered (p70S6K) was “p70S6K”.

— publication PMC7826789 (International Journal of Molecular Sciences, 2021)
